Data from PubChem BioAssay AID463173 (ICCB-Longwood Screening Facility, Harvard Medical School, 2010).
The campaign covered roughly 52,000 compounds. About 4,300 (8.3%) were called active. Rule as the data show it: active = survival mostly below about 52% (no sharp cut-off); inactive = mostly above about 56%. The sample as a whole holds a higher share of actives than the screen did.

What follows are molecules tested on DeltatarO mutant (assay: growth inhibition of S. aureus wild type versus tarO mutant, primary screen, teichoic acid synthesis inhibitors, RN4220, OD600 (AID 463173)). Conditions: OD600, 18 h, hits give low values, screened at 18.75 µg/mL (by protocol).

| Compound | survival |
| --- | --- |
| Cc1onc2c1C(=O)CC(C)(C)C2 | 73% (inactive) |
| COc1ccccc1CNC(=O)CCC1N=C2c3ccccc3N=C(SCC(=O)NCCc3ccc(OC)c(OC)c3)N2C1=O (centres undefined) | 92% (inactive) |
| CCOC(=O)c1nc(Nc2ccc(Cl)cc2)c2c(C)noc2n1 | 68% (inactive) |
| Cc1cc(C)c(NC(=O)C2CCN(c3nnc(C)c4c(C)n(-c5ccccc5)nc34)CC2)c(C)c1 | 52% (active) |
| CC(C)CCNC(=O)c1c2c(nc3ccccc13)C(=O)N(C1CCCCC1)C2 | 101% (inactive) |
| CCOc1ccc(-n2nc3ccc(NC(=O)Cc4ccccc4)cc3n2)cc1 | 74% (inactive) |
| CCc1cccc(NC(=O)CSc2nnc(-c3cc4occc4n3C)n2-c2ccccc2C)c1 | 89% (inactive) |
| Cc1cc(C)c2nc(NC(=O)c3ccc(S(=O)(=O)N4CCc5ccccc54)cc3)sc2c1 | 83% (inactive) |
| CC(C)COc1ccc(C(=O)N(Cc2ccc(N(C)C)cc2)Cc2ccco2)cc1 | 71% (inactive) |
| O=C1CCc2cc(S(=O)(=O)NCc3ccc(Cl)cc3)cc3c2N1CC3 | 77% (inactive) |
| COC(=O)Cn1c(C(=O)OC)cc2c1ccn2-c1ccc(F)cc1 | 93% (inactive) |
| Cc1ccc2nc(Cl)c3cc(C(=O)N4CCCCC4)sc3c2c1 | -8% (active) |
| CC(C)c1ccc(C2N=C(N)Nc3nc4ccccc4n32)cc1 (centres undefined) | 101% (inactive) |
| Cc1ccc(Cl)cc1NC(=O)Nc1cccc(OCc2cc(=O)n3ccccc3n2)c1 | 72% (inactive) |
| Cc1cccc(C(=O)Nc2sc3c(c2C(=O)NCc2ccco2)CCCC3)c1 | 83% (inactive) |
| COc1ccccc1-c1nnc(C2CCN(C(=O)c3cccc(Cl)c3)CC2)o1 | 88% (inactive) |
| CNC(=O)c1ccc(Nc2nnc(-c3ccc(C)c(S(=O)(=O)N4CCCCC4)c3)c3ccccc23)cc1 | 54% (active) |
| Cc1cc(Nc2cccc(C(F)(F)F)c2)nc2ccc(NC(=O)c3cccc(Cl)c3)cc12 | 92% (inactive) |
| COc1ccc(NC(=O)c2cc3c(s2)-c2c(C)cccc2OC3)c(OC)c1 | 51% (active) |
| COc1ccc(OC)c(NC(=O)c2cc3cccc(OC)c3oc2=O)c1 | 77% (inactive) |
| COc1cc(OC)cc(C(=O)NCC(c2cccs2)S(=O)(=O)c2ccc(F)c(C)c2)c1 (centres undefined) | 100% (inactive) |
| CCOC(=O)C1CCN(C(=O)CN(c2cc(Cl)ccc2OC)S(C)(=O)=O)CC1 | 95% (inactive) |
| Nc1nn(-c2ccccc2)nc1C(=O)OCc1ccccc1 | 58% (active) |
| COc1ccc(C(=O)NCCn2cc(SCc3ccc(C(F)(F)F)cc3)c3ccccc32)cc1OC | 72% (inactive) |
